Test results reported in the supplement of paper PMC6555819.

tested on: VDR:RXRa (NR concentration 270 nM, RXRa partner concentration 90 nM); test: PBM binding z-score (relative to random genomic background probes); higher = stronger binding; sequences stand for … in GC…GCGATTGACAGCGTAGAATGAAGG
Experimental: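 Protein-binding microarray (Agilent 4x180K custom design, double-stranded 60-nt probes: 5' GC cap, 34-nt variable region, 24-nt constant primer region; full probe sequence given). Purified or IVT nuclear receptor:RXRα heterodimers (3:1 NR:RXRα, mostly 270:90 nM) or homodimers were incubated for 1 h in PBS with 2% milk and no ligand, then detected with Alexa488 antibodies. Fluorescence from o1-orientation probes (~5 replicates averaged) was converted to z-scores against 500 random hg19 background probes. Variable regions are seed direct-repeat (DR0–DR5) sites, all their single-nucleotide variants and half-site ablations.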

Q: With CGTCAAAGTTCAACTAAGGCAACGTAAAGCACGC as the sequence, how does the PBM binding z-score read?
A: Its PBM binding z-score is 4.19.

Q: With ACTATTAGTTGAGACGATGGCAACCGATAGGTTG as the sequence, how does the PBM binding z-score read?
A: The PBM binding z-score was -0.293.

Q: With TCAGACAGGTGAATGTAACTCAGGTACGCAGTCG as the sequence, how does the PBM binding z-score read?
A: Its PBM binding z-score is 0.512.

Q: For TCATATAGGTAAATGCTAGGTCAAAGTCCGATCT, which PBM binding z-score is on record?
A: Its PBM binding z-score is 2.15.

Q: Which PBM binding z-score does the source give for ATCTCTAGGTAACAAATTCAGTGAAAGAGAGGAC here?
A: The PBM binding z-score was 0.375.

Q: With CCTACTGGGCCAAGGTCAATGATCAGTCAAAGCA as the sequence, how does the PBM binding z-score read?
A: Its PBM binding z-score is 2.24.

Q: Which PBM binding z-score does the source give for TCGAGTAGGTAAGTCGGGGCATTCAGCCAACATA here?
A: Its PBM binding z-score is 0.394.

Q: How did the PBM binding z-score turn out when TCTAGGAGGCCAGAGGGTCACTCAAGAGGTACGG was run?
A: The PBM binding z-score was 1.68.

Q: For ATCTCTAGGTAACCAAGTTCAGTGAGTGCCGAAC, which PBM binding z-score is on record?
A: Its PBM binding z-score is 4.27.

Q: With CGAATTAGGTCATTGACAGGACAGTGAATAGTAA as the sequence, how does the PBM binding z-score read?
A: Its PBM binding z-score is 2.3.

Q: How did the PBM binding z-score turn out when GCGACTGGGGCATCAGCAGGTTACCTTAACTTAA was run?
A: The PBM binding z-score was -0.355.

Q: CCTACTGGGCCATTAGGTCATTGATATCAACGTT was tested. Which PBM binding z-score did it give?
A: Its PBM binding z-score is 1.47.

Q: Which PBM binding z-score does the source give for TCAGACAGGTGAAGGTGACTCAGGTACGCAGTCG here?
A: Its PBM binding z-score is 1.04.

Q: AGGCAAAGTTCAGGACGAGGTAACGTAAAGCACG was tested. Which PBM binding z-score did it give?
A: The PBM binding z-score was 2.67.

Q: For AACACAGGGTCATCGTAGGCCAGAGTACGCACAG, which PBM binding z-score is on record?
A: The PBM binding z-score was 5.15.

Q: Which PBM binding z-score does the source give for ATCTCAAGGTAACCAAGTTCAGTGAATGCCGAAC here?
A: Its PBM binding z-score is 5.03.

Q: For CCGACTGGAGCAAAGGTTACCATACTCAGTACGA, which PBM binding z-score is on record?
A: The PBM binding z-score was 1.17.

Q: With CGTCAAAGTTCAACTAAGGTAACCTAAAGCACGC as the sequence, how does the PBM binding z-score read?
A: The PBM binding z-score was 4.68.

Q: For CGTACTAGGTCAAGGACAGTGAATCTCCGCACGC, which PBM binding z-score is on record?
A: The PBM binding z-score was 1.33.

Q: TCTAGTTGTTCACGGAGGTCACACACGACGGGTA was tested. Which PBM binding z-score did it give?
A: Its PBM binding z-score is 4.1.

Q: For ATTACAGGGTCATCGTAGGCCAGAGTACGCACAG, which PBM binding z-score is on record?
A: The PBM binding z-score was 5.39.

Q: With CCGACTGGGGCATAAGGTTTCCATAAGCCAGCCC as the sequence, how does the PBM binding z-score read?
A: The PBM binding z-score was -0.182.

Q: How did the PBM binding z-score turn out when TCTTGTAGATCAGCAGGTTATGAAAGCTGGCCAA was run?
A: Its PBM binding z-score is 0.359.

Q: For TCGAGTAGTTTAGTCGGGGCATTCAGCCAACATA, which PBM binding z-score is on record?
A: Its PBM binding z-score is 0.157.

Q: AATACAGCGTCATCGTAGGCCAGAGTACGCACAG was tested. Which PBM binding z-score did it give?
A: The PBM binding z-score was -0.373.

Q: How did the PBM binding z-score turn out when CCTATTAGTTGACAATAAGGGCAACCGAAGCTCG was run?
A: The PBM binding z-score was 1.09.

Q: With CGAACGAGGGCATGAATTGATAGCAAATGCCGAT as the sequence, how does the PBM binding z-score read?
A: The PBM binding z-score was 0.33.

Q: Which PBM binding z-score does the source give for CCTATTAGTTGACCATAAGGACAACCGAAGCTCG here?
A: The PBM binding z-score was 1.07.

Q: Which PBM binding z-score does the source give for CCTACTGGGCCATTCCGAGGTCATTGATCATATG here?
A: The PBM binding z-score was 3.86.

Q: GCTAGCAGGCCATTTGGGTCGCTCAATGACGGGC was tested. Which PBM binding z-score did it give?
A: Its PBM binding z-score is -0.563.

Q: For CCGACTGGGGCAGAAGGGTTACCATACCATCCGG, which PBM binding z-score is on record?
A: The PBM binding z-score was 0.121.

Q: With GATACAGGGTCAGCTAGAGGCCATAGTATGGAAA as the sequence, how does the PBM binding z-score read?
A: Its PBM binding z-score is 4.05.

Q: CGTCAAAGTTCAACTCAGGTAACGTAAAGCACGC was tested. Which PBM binding z-score did it give?
A: The PBM binding z-score was 4.45.

Q: How did the PBM binding z-score turn out when CTCGAAAGGACGGTTGAGGTGAGTATACGGATAA was run?
A: The PBM binding z-score was -0.266.

Q: Which PBM binding z-score does the source give for TCTCGGAGGACACGAAGGGTCAGAGCTCGACATC here?
A: The PBM binding z-score was 1.91.

Q: Which PBM binding z-score does the source give for TCTTGTCGATCAAAGGTTAAGAAAGCCGAAGCCT here?
A: The PBM binding z-score was 1.27.

Q: How did the PBM binding z-score turn out when GCAGACAGGTGAAACGCATGTAACTCAGGGTGGC was run?
A: The PBM binding z-score was -0.601.

Q: For CCTAGTTGGTCAAGGTCACAAACGCTATAGGTAC, which PBM binding z-score is on record?
A: The PBM binding z-score was 3.73.

Q: Which PBM binding z-score does the source give for CCGAGTGGGGCAAGGTTACCATAACGCACAGCCA here?
A: Its PBM binding z-score is 0.482.

Q: With TCGAGTAGGTTAGTAGGGGCATTCAGCCAACATA as the sequence, how does the PBM binding z-score read?
A: The PBM binding z-score was 3.1.
